# TGFb inhibitor = qHTS for Inhibitors of TGF-b. HepG2 CAGA-GFP TGF-b/SMAD3 reporter, GFP fluorescence, 18 h; TGF-beta stimulated, 500 pg/mL final. Potency, µM (series often up to 46.1 µM), without a hit: top-dose activity, negative = inhibition, usual class: inhibitors. hit rate 1.2% among 410,000; note: potency is the fitted concentration of half-maximal effect; % is set by controls: 0 for no effect and ±100 for the full control effect; nearly all actives have a fitted effect of over 65% in size
#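 Inhibition of TGF-beta-driven CAGA-GFP reporter expression in HEPG2 cells is measured by cellular GFP fluorescence after 18 h stimulation with 500 pg/mL recombinant TGF-beta in 1% FBS medium at 37 degrees C.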
# IL1B secr inh = qHTS for Inhibitors of Inflammasome Signaling: IL-1-beta AlphaLISA Primary Screen; THP-1 LPS/ATP IL-1B secretion, AlphaLISA, 16 h; stronger effect = lower value; activity change, % at 57.5 µM; hit rate 4.7% among 360,000; AID 743279, 2014; in the data active = activity change below about -50%; inconclusive = mostly about -30% to -49%; note: % is set by controls: 0 for no effect and ±100 for the full control effect
#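 THP-1 cells pretreated 1 hr with compounds (up to 57.5 uM final), then stimulated with LPS (250 ng/mL final) plus ATP (1.25 mM final); secreted IL-1B measured by AlphaLISA after 16 hr, decreased signal indicating inhibition.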
# ATXN2 expr inh = Primary qHTS for Inhibitors of ATXN expression; Potency, µM (series often up to 57 µM), without a hit: top-dose activity change, negative = inhibition, most hits filed as inhibitors; HEK-293 ATXN2-luciferase reporter, luminescence, 24 h; hit rate 0.72% among 360,000; note: potency is the fitted concentration of half-maximal effect; % is set by controls: 0 for no effect and ±100 for the full control effect; nearly all actives have a fitted effect of over 55% in size
#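 ATXN2-luciferase reporter cells (luciferase flanked by upstream and downstream ATXN2 gene portions) were treated 24 h at 37 °C with compounds at up to 57 uM. SteadyGlo luminescence gave expression; GF-AFC fluorescence gave viability.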
# S2 tox = Viability Counterscreen for Primary qHTS for Inhibitors of ATXN expression; S2 cells (HEK-293 line with an ATXN2-luciferase reporter) viability, CellTiter-Fluor protease fluorescence, 24 h; Potency, µM (titrated, usually from 56.7 µM), usual class: cytotoxic; hit rate 0.49% among 400,000; AID 651635, 2014; note: potency is the fitted concentration of half-maximal effect; nearly all actives have a fitted effect of over 40% in size
# HepG2 viability = qHTS for Inhibitors of TGF-b: Cytotox Counterscreen | HepG2 CAGA-GFP viability, ATP luminescence, 18 h | Potency, µM (highest dose often 46.1 µM), for the others: at the highest dose activity change, negative = cytotoxicity, hits mostly cytotoxic | hit rate 0.76% among 410,000 | AID 588856, 2011; note: potency is the fitted concentration of half-maximal effect
#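 CellTiter-Glo luminescence gave cytotoxicity after 18 hours at 37 degrees C. The cells were HepG2 CAGA-GFP in 1% FBS DMEM, stimulated with 500 pg/mL TGF-beta after compound addition. %Activity was normalised to no-cell wells (complete cell-killing) and DMSO (no toxicity), and curves were fitted and classified.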
# Starred values were filed as active, the others as inactive; i = inactive; ? = inconclusive; . = no result shown; [ ] = dose if it differs, or a comment. Shown are actives, neighbours in structure and some others; about 5.7% of the full set was active somewhere. Unless noted, calls come from the whole dose curve; as a rule, active = well fitted curve in the direction sought with a large enough effect; inconclusive = small, poorly fitted or top-dose-only effect, or another doubt; inactive = no such curve, though single readings can be large; an effect the other way counts as inactive or inconclusive.
SMILES,TGFb inhibitor,IL1B secr inh,ATXN2 expr inh,S2 tox,HepG2 viability
CC(C)(C)n1nnnc1C(c1cccs1)N(Cc1cccnc1)Cc1ccccc1Cl (stereo unspecified),17.8µM*,-11.8,?,?,-32.0%
COC(=O)C1CCN(Cc2ccc3c(c2)CN(C(=O)c2sc(C)nc2C)CCO3)CC1,.,.,.,i,.
Cc1ccc(S(=O)(=O)n2cccc2/C=C/[N+](=O)[O-])cc1,14.1µM*,?,.,?,12.6µM*
O=c1ccn(CCc2c[nH]c3ccccc23)c2c1CCCC2,0.5%,-57.9*,-18.8%,i,-1.1%
Cc1ccc2c(c1)sc1nc(-c3cc4cc(Cl)ccc4oc3=O)cn12,23.5%,.,.,.,4.6%
CCCc1cc(=O)[nH]c2nnc(SCC)n12,0.8%,.,.,.,5.4%
CCCCOC(=O)c1ccc(NS(=O)(=O)c2c(C)nc3scc(C)n3c2=O)cc1,11.2µM*,.,-7.9%,i,-28.6%
CC(=O)c1ccc(NC(=O)CN2C(=O)c3cccnc3Sc3ccccc32)cc1,6.3%,.,32.4%,i,-3.1%
COc1cccc(NC(=O)N2CCc3nc(Nc4cc(Cl)cc(Cl)c4)ncc3C2)c1,?,-53.7*,0.0%,?,-13.2%
COc1ccc(NCc2ccc([N+](=O)[O-])s2)cc1,0.0%,-71.3*,15.9%,i,-22.8%
Oc1ccc(N=Nc2ccc3c(c2)OCCO3)c2cccnc12,3.8%,44.5,?,10µM*,0.7%
COc1ccc(CN2CCC(C(=O)NC(c3ccc4c(c3)OCO4)c3ccccn3)CC2)cc1 (stereo unspecified),-7.8%,-2.4,5.6%,?,-18.8%
CCOC(=O)N1CCN(S(=O)(=O)c2ccc(OCC(=O)OC)cc2)CC1,-0.8%,-64.4*,-5.0%,i,-4.4%
Cc1ccc(NC(=O)c2nc(S(=O)(=O)Cc3ccc(F)cc3)ncc2Cl)cc1C,5.62µM*,.,.,.,7.08µM*
CCCc1nn2c(-c3ccccc3)nnc2o1,-9.1%,-67.0*,.,i,-1.3%
CCC(C)Nc1nc(N)c([N+](=O)[O-])c(Nc2ccccc2OC)n1 (stereo unspecified),-37.5%,-88.5*,-17.1%,?,21.8%
O=C(COc1ccccc1C(=O)Nc1ccccc1)Nc1ccccc1F,-2.3%,.,.,.,-0.9%
COc1ccc2nc(Sc3c([N+](=O)[O-])nc(C)n3Cc3ccccc3)[nH]c2c1,?,-80.2*,-16.2%,?,-31.9%
CN(C)CCCN(C(=O)COc1ccccc1)c1nc2ccc(Cl)cc2s1,?,-51.1*,?,i,-43.7%
COCCn1c(C)cc(C(=O)CSc2n[nH]c(N)n2)c1C,-8.0%,12.1,11.9%,i,-11.5%
CCN(CC)CCN(C(=O)/C=C/c1cccs1)c1nc2ccc(F)cc2s1,?,-78.3*,.,i,-40.2%
O=C(O)c1ccccc1C(=O)Nc1ccccc1,-23.3%,-1.4,2.5%,i,-5.1%
CCOc1ccc(/C=C/C(O)=C2/C(=O)N(C)C3(C)CC2c2ccccc2O3)cc1OC (stereo unspecified),-19.2%,-100.8*,?,i,-8.6%
COc1ccc(NC(=S)N(CCCN2CCC(C)CC2)Cc2cccs2)cc1,?,-51.3*,-8.7%,i,-28.6%
Cc1ccc(NC(=O)C2CCCN(c3ncnc4onc(C)c34)C2)cc1Cl (stereo unspecified),?,.,9.3%,i,-31.2%
SMILES,TGFb inhibitor,IL1B secr inh,ATXN2 expr inh,S2 tox,HepG2 viability
Cc1ccc(Cl)cc1N1CCN(C(=O)c2sc3nc4n(c(=O)c3c2C)CCC4)CC1,-7.1%,.,.,.,-0.8%
COCCNC(=O)c1ccc(-n2c(SCc3ccncc3)nc3ccccc3c2=O)cc1,24.6%,-72.9*,-8.5%,i,1.0%
CCOc1cccc(-c2cc(C(=O)N3N=C(C)CC3(O)C(F)F)c3ccccc3n2)c1 (stereo unspecified),4.6%,-64.1*,-11.3%,i,1.8%
COc1cccc(-c2sc3cc(OC)c(OC)cc3c2-c2ccc(OCCN3CCCCC3)cc2)c1,?,-11.3,-20.6%,39.8µM*,12.6µM*
Cc1ccc(N2CCN(c3ncccc3[N+](=O)[O-])CC2)c(C)c1,?,-50.4*,-3.9%,i,-37.2%
CNC(=O)[C@H](CC1=CN=C2C=CCC=C12)NC(=O)[C@@H](CC(=O)NO)CC(C)C,.,.,0.0172µM*,.,.
Cc1ccc(C(C)C)c(OCC(=O)NNC(=O)Nc2ccccc2)c1,?,-76.2*,-22.3%,i,-28.5%
CC(=O)OCCN1C(=O)c2c(C)nc3ccc(S(=O)(=O)N4CCOCC4)cc3c2C1=O,.,.,1.7%,.,.
Cc1cccc(N2CCN(C(=O)c3cccc(-n4c(C)nc5cccnc54)c3)CC2)c1C,-16.9%,.,.,.,-29.0%
Cc1cccc(N(C)S(=O)(=O)c2nnc(NC(=O)C(C)(C)C)s2)c1,-44.4%,.,.,.,-13.3%
Cc1ccc(N2C(=O)c3cccc4c([N+](=O)[O-])ccc(c34)C2=O)c2cccnc12,0.1%,13.3,.,i,12.8%
COc1ccccc1NS(=O)(=O)c1ccc(C(=O)NCC(c2ccc(F)cc2)N2CCOCC2)cc1 (stereo unspecified),16.2%,17.2,.,i,1.2%
NC(=O)c1cccc2[nH]c(-c3ccc([C@H]4CCCN4)cc3F)nc12,.,.,-23.8%,.,.
Cc1cc(C)c(C#N)c(SCC(=O)c2cccs2)n1,0.0%,-98.5*,34.3%,i,-0.1%
CCSc1ncc(Cl)c(C(=O)Nc2ccc(S(=O)(=O)Nc3ncccn3)cc2)n1,20.5%,-3.2,4.8%,i,8.2%
COc1ccc(C)cc1-n1c(SCC(=O)NCc2ccco2)nc2c([nH]c3ccccc32)c1=O,0.0%,.,.,.,-14.3%
Clc1ccc(OCc2cn3ccccc3n2)c2ncccc12,10.1%,-61.0*,24.7%[11.3 µM],i,-0.4%
COc1ccc(CCNC(=O)CCCn2nc(C)c3sc4ccccc4c3c2=O)c(OC)c1,14.2%,.,.,.,-0.3%
CN1/C(=C\C(=O)Nc2ccc(Cl)cc2)C(C)(C)c2ccccc21,?,-57.5*,4.9%,i,-23.1%
CN(C)CCCN(C(=O)COc1ccc(Cl)cc1)c1nc2cc3c(cc2s1)OCCO3,-15.7%,-93.6*,-18.0%,i,11.6%

# Compound activity as filed in PubChem.
